Data: PubChem BioAssay (NCI)
This is part of a sample that, as a whole, favours compounds with a hit. Of some 83,000 tested, about 20% had one in any assay.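 48-hour exposure, single concentration, 96-well plates; percent growth endpoint where 0 means no net growth. Active: below 10.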 Active and inactive are the calls of the source.

Tests used:
Assay in all cases: NCI-60 one-dose screen, 48 h (100 = growth as untreated, 0 = no growth, -100 = all killed)
Settings in all cases: 10 µM unless noted
[1] = tested on: T-47D breast
[2] = tested on: BT-549 breast
[3] = tested on: MDA-MB-435 melanoma
[4] = tested on: SW-620 colon
[5] = tested on: MCF7 breast
[6] = tested on: HCT-116 colon
[7] = tested on: HCC-2998 colon
[8] = tested on: KM12 colon

Measured: growth

CCOC(=O)c1cn2ncnc(Oc3ccc(NC(=O)NC4CCCCC4)c(Cl)c3)c2c1C
inactive: [1] 85% | [2] 90.4% | [3] 85.6% | [4] 81.6% | [5] 51.7% | [6] 81.4% | [7] 94.6% | [8] 96.9%

O=C(NCCCCNC(=O)OCc1ccc2c(Cl)cc(Cl)c(O)c2n1)OCc1ccc2c(Cl)cc(Cl)c(O)c2n1
active: [3] -48.7% | [6] 7.49% | [8] 6.41%
inactive: [1] 61% | [2] 15.3% | [4] 19.5% | [5] 13.7% | [7] 18.5%

COc1ccc2c(O)c(/C=C3\N=Nc4ncccc43)oc2c1C[C@H]1CCNC[C@H]1F
active: [2] -54.6% | [3] 7.14% | [4] -15.5% | [5] 2.59% | [6] -6.67% | [7] 0.205% | [8] -17.4%
inactive: [1] 41.5%

O=C1NCCC12CCN(c1c(Cl)cncc1-c1ccc(O)cc1)CC2
inactive: [1] 93.7% | [2] 114% | [3] 100% | [4] 99.6% | [5] 95.4% | [6] 97.3% | [7] 120% | [8] 105%

CN1CCN(Cc2ccc(NC(=O)c3cncc(C#Cc4cnc(N)c5ccccc45)c3)cc2C(F)(F)F)CC1
inactive: [2] 25.9%
active: [1] -60.6% | [3] -88.7% | [4] -73.4% | [5] -76.8% | [6] -60.9% | [7] -92.3% | [8] -86.6%

Oc1ccc(CCn2c(O)c(/C=C3\CN=c4ccccc4=N3)sc2=S)cc1
active: [8] 5.46%
inactive: [1] 39.8% | [2] 43.8% | [3] 70.6% | [4] 67.4% | [5] 16.7% | [6] 55.8% | [7] 87.1%

O=C(CSc1nc2sc3c(c2c(=O)n1-c1ccccc1)CCCCC3)N/N=C/c1ccc(F)cc1
active: [6] -26.2%
inactive: [1] 16.9% | [2] 48.4% | [3] 70% | [4] 53% | [5] 26.8% | [7] 106% | [8] 42.6%

COc1ccc(OC)c(-c2c(C#N)c(-c3cccs3)nc3c2c(-c2ccccc2)nn3-c2ccccc2)c1
inactive: [1] 94.3% | [2] 121% | [3] 104% | [4] 93.9% | [5] 98.6% | [6] 91.7% | [7] 110% | [8] 105%

CC(C)c1ccc(NC(=O)Nc2ccc(NC(=O)CCCC(=O)NOCc3ccccc3)cc2)cc1
inactive: [1] 59.3% | [2] 106% | [3] 89.1% | [4] 107% | [5] 80.2% | [6] 93.4% | [7] 66% | [8] 94.4%

O=C(NNC(=O)c1ccc(-n2cc(-c3ccccc3)nn2)cc1)Nc1ccccc1
inactive: [1] 102% | [2] 97.9% | [3] 105% | [4] 101% | [5] 99.4% | [6] 94.3% | [7] 116% | [8] 107%

Cc1nnc(NC(=O)c2nc(S(=O)(=O)Cc3ccc(F)cc3)ncc2Cl)s1
inactive: [1] 38.5% | [2] 26.7% | [3] 75.9% | [5] 44.7% | [7] 99.1% | [8] 90.8%
active: [4] -59.8% | [6] -0.743%

Cc1ccc(CNc2ccc(Cl)cc2NCc2ccc(C)c(O)c2)cc1O
active: [5] 9.21% | [8] -1.46%
inactive: [1] 11.3% | [2] 39.9% | [3] 30.9% | [4] 25.9% | [6] 24.4% | [7] 22.7%

CN(CCn1sc(=O)n(Cc2ccccc2)c1=O)Cc1ccc2c(Cl)cc(Cl)c(O)c2n1
inactive: [1] 44.9% | [2] 70.5% | [3] 55.8% | [4] 22.7% | [5] 29.9% | [6] 19% | [7] 52.2% | [8] 37.1%

O=C(Nc1ncc(Cc2ccc(Cl)c(C(F)(F)F)c2)s1)c1ccc2nnsc2c1
inactive: [1] 24.8% | [2] 65.5% | [3] 22.6% | [4] 44.3% | [5] 20.4% | [6] 45% | [7] 10.6% | [8] 37.8%

CC1(c2ccccc2O)NN=C(/N=C/c2cccc([N+](=O)[O-])c2)N1C(Cc1c[nH]c2ccccc12)C(=O)O (stereo not drawn)
inactive: [1] 91.1% | [2] 97.5% | [3] 106% | [4] 94.9% | [5] 77.3% | [6] 87% | [7] 97.8% | [8] 96.4%

O=C(O)CNC1=C(Cl)C(=O)c2ccccc2C1=O
inactive: [1] 78.1% | [2] 87.5% | [3] 102% | [4] 102% | [5] 81.8% | [6] 100% | [7] 114% | [8] 104%

N#Cc1c(-c2ccccc2)cc(-c2ccccc2)n(CCCCCC(=O)Nc2ccccc2N)c1=O
inactive: [1] 48.3% | [2] 49.5% | [3] 92.1% | [4] 86.2% | [5] 68.4% | [6] 58.1% | [7] 80.5% | [8] 55.3%

O=[N+]([O-])c1ccc(-c2nc(N3CCOCC3)c3c4c(sc3n2)CCCC4)cc1
inactive: [1] 83.5% | [2] 82.3% | [3] 99.1% | [4] 95.1% | [5] 73.1% | [6] 68.1% | [7] 102% | [8] 95.5%

O=C(COc1ccc(-c2nc3ccccc3[nH]2)cc1)N=Nc1c(O)[nH]c2ccc(Cl)cc12
inactive: [1] 65.4% | [2] 110% | [3] 93.9% | [4] 40.6% | [5] 22.3% | [6] 47.2% | [7] 65.2% | [8] 15.3%

S=C1CCSC(=S)N1CCCN1C(=S)CCSC1=S
inactive: [1] 35% | [2] 89.4% | [3] 59.6% | [4] 53% | [5] 20.8% | [6] 43% | [7] 96.2% | [8] 82.7%

COc1ccc(-c2nc3c(c(-c4ccccc4)nn3-c3ccccc3)c(-c3ccc(N4CCN(C)CC4)cc3)c2C#N)cc1
inactive: [1] 96.2% | [2] 90.6% | [3] 93.9% | [4] 85.6% | [5] 81% | [6] 81.4% | [7] 106% | [8] 95.6%

CC(C)NC1CCC(Nc2ccnc3cc(Cl)ccc23)CC1 (stereo not drawn)
inactive: [1] 80.3% | [2] 88.8% | [3] 96% | [4] 91.7% | [5] 93.3% | [6] 76.6% | [7] 101% | [8] 110%

CS(=O)(=O)c1cccc(-c2c(-c3cccc(OS(N)(=O)=O)c3)nc3sccn23)c1
inactive: [1] 79.3% | [2] 100% | [3] 102% | [4] 99.7% | [5] 92% | [6] 97.9% | [7] 104% | [8] 103%

CC(=O)[C@@H]1CCC=C2CC[C@]3(C)[C@@H](CC[C@@H]4[C@@]5(C)CCCNC(C)(C)[C@@H]5CC[C@]43C)[C@H]21
inactive: [1] 33.9% | [2] 75.9%
active: [3] -71.1% | [4] -58.9% | [5] -72.9% | [6] -96.2% | [7] -93.8% | [8] -79%

Cc1ccc(/C=N/Nc2nc(Nc3ccccc3)nc(-n3nc(C)cc3C)n2)cc1
inactive: [3] 41.8% | [4] 48.8% | [5] 16.4% | [6] 27.6% | [7] 43.1% | [8] 25.6%
active: [1] 7.35% | [2] -5.91%

COc1ccc2[nH]cc(-c3nc(-c4c[nH]c5ccncc45)cs3)c2c1
active: [3] -76.3% | [4] -61.4% | [5] 5.44% | [6] -62% | [7] -45.8%
inactive: [1] 61.5% | [2] 74% | [8] 21.1%

O=C(OCc1ccc2c(Cl)cc(Cl)c(O)c2n1)n1cncn1
inactive: [1] 36.1% | [2] 50.4% | [3] 27.9% | [4] 24.7% | [5] 23.2% | [6] 30.1% | [7] 54.4% | [8] 21.8%

C[C@H](NC(=O)[C@@H](C)N)[C@H](Oc1ccc2c(cnn2-c2ccc(F)cc2)c1)c1ccc2c(c1)OCCO2
inactive: [1] 36.2% | [2] 32.9% | [3] 45.4% | [4] 62% | [5] 46.4% | [6] 38.6% | [7] 28.1% | [8] 36.1%

COc1cc(-c2nc(SCC(C)C)nc(Nc3cccc4ccccc34)c2C#N)cc(OC)c1OC
inactive: [1] 70.3% | [2] 110% | [3] 99.3% | [4] 95.3% | [5] 94% | [6] 37.7% | [7] 118% | [8] 97.5%

Cc1c(-c2nc3ccc(F)cc3c(=O)[nH]2)c2ccccc2n1C
inactive: [1] 36.1% | [2] 43.8% | [4] 16.1% | [5] 19.1% | [6] 25.1% | [7] 53% | [8] 22%
active: [3] -38.8%

N#C/C(=C/c1ccc([N+](=O)[O-])cc1)n1nnc2cc(F)c(F)cc21
active: [5] 8.8% | [6] 5.65%
inactive: [1] 11.6% | [2] 77.3% | [3] 64.2% | [4] 59.7% | [7] 70.5% | [8] 13.1%
